# From PubChem BioAssay AID686978 (National Center for Advancing Translational Sciences (NCATS), 2013)
# In all, about 420,000 compounds went through this assay and about 64,000 (15%) were called active. Another 27% or so got no clear call; they are omitted. Only a sample is shown. A number with no mark means an inactive call. Calls come from the whole dose curve; as a rule, active = well fitted inhibition curve with a large enough effect; inconclusive = small, poorly fitted or top-dose-only effect; inactive = flat fitted curve, though single readings scatter.
# Experiment: qHTS for Inhibitors of human tyrosyl-DNA phosphodiesterase 1 (TDP1): qHTS in cells in absence of CPT; note: nearly all actives have a fitted effect of over 55% in size
# Conditions: DT40 Tdp1-/- hTDP1 cells, no CPT, ATP luminescence, 48 h; activity change, negative = growth inhibition: at 46.2 µM (top of the series)
# In short: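 Growth kinetics read by CellTiter-Glo luminescence after ≥48 hr at 37 °C. Cells: DT40 Tdp1-/- stably carrying human TDP1, 400 per well, compound exposure in the absence of CPT (DMSO vehicle).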
# % is set by controls: 0 for no effect and ±100 for the full control effect; potency is the fitted concentration of half-maximal effect.
SMILES,"activity change, negative = growth inhibition [%]",Potency
COCCN(Cc1nc(-c2ccc(C(F)(F)F)cc2)no1)C(C)C,-23.7,
COc1ccc(S(=O)(=O)NCCSc2nnnn2-c2ccccc2)cc1,-4.54,
O=C(O)CCCCOn1ccnc1,-5.4,
Cc1ccc(-n2nc(-c3ccco3)cc2C(=O)NCc2cccnc2)cc1,,18.4 µM (active)
Nc1cc(=O)c2[nH]cnc2[nH]1,3.63,
CCOc1ccc(-c2c(C)n([O-])c3c([n+]2=O)CCCC3)cc1,-1.93,
Cc1cccc(NC(=O)COC(=O)CCc2ccccc2)c1C,-0.618,
CC1CN(Cc2ccco2)C(=S)N(c2ccccc2)C1=O (configuration not stated),-2.45,
CO/N=C/c1cn(-c2ccc(Cl)cc2)nn1,1.24,
COc1ccccc1/C=C/C(=O)NC(=S)N1CCOCC1,-12.6,
Cc1ccc(CSCC2Nc3ccc(C(=O)N4CCN(c5ccc(F)cc5)CC4)cc3NC2=O)cc1 (configuration not stated),,16.4 µM (active)
COc1cccc(-c2nn(-c3ccccc3)cc2/C=C(\C#N)C(=O)NCCCn2ccnc2)c1,,20.6 µM (active)
CCCNC(=O)C[C@@H]1CC[C@@H]2[C@H](COC[C@H](O)CN2C(=O)c2cc(Cl)cc(Cl)c2)O1,3.86,
CC1(C)OC(=O)C(=CSc2ccc(C(C)(C)C)cc2)C(=O)O1,-13.5,
COc1ccccc1NC(=O)COC(=O)c1ccccc1SCC(=O)N1CCCC1,-5.43,
Cc1ccccc1CS(=O)(=O)CC1(O)CCN(C(=O)c2cccc(C(F)(F)F)c2)CC1,-6.73,
O=C(Nc1c(C(=O)N2CCN(c3ccc(F)cc3)CC2)oc2ccccc12)c1ccco1,,18.4 µM (active)
COc1cccc(NC(=O)Cn2c3ccccc3c3nc4n(c(=O)c32)CCS4)c1,-18,
Cc1ccc(Cn2c(=O)n(Cc3nc(-c4ccccc4)no3)c(=O)c3cc4c(cc32)OCO4)cc1,10.7,
Cc1ccc(N(CC(=O)Nc2cc(C)cc(C)c2)S(=O)(=O)c2cccc3nonc23)cc1,-14.4,
COc1ccc(CCNC(=O)C(=O)NCC2OCCN2S(=O)(=O)c2ccc(OC)c(C)c2)cc1 (configuration not stated),,18.4 µM (active)
COc1ccc(-c2cc(C(=O)NC(C(=O)O)C(C)C)c(C)o2)cc1OC (configuration not stated),-6.53,
COc1ccc(Cc2n[nH]c(=S)n2NC(=O)Nc2ccc(C)cc2)cc1,-0.57,
Cc1nc(N2CCOCC2)c2c(C)c(C(=O)Nc3ccc(C(F)(F)F)cc3)sc2n1,,18.4 µM (active)

SMILES,"activity change, negative = growth inhibition [%]",Potency
Cc1ccc(OCC(=O)Nc2ccc(N3CCN(C(=O)c4ccco4)CC3)cc2)c(C)c1,,8.2 µM (active)
CCC(=O)Nc1nc2ccccc2n1Cc1ccccc1C,,14.6 µM (active)
CC1(C(=O)NS(=O)(=O)c2cccc(OC(F)F)c2)CCN1C(=O)COc1ccc(Cl)cc1 (configuration not stated),4.48,
COc1ccc(OC)c(C(c2nnnn2C(C)(C)C)N2CCc3ccccc3C2)c1 (configuration not stated),,13 µM (active)
COc1cccc(C(O)c2nc3ccccc3n2C)c1 (configuration not stated),-9.21,
CC1CCN(S(=O)(=O)c2ccc(S(=O)(=O)NCc3ccco3)cc2)CC1,-18.4,
O=S(=O)(c1cccc(-c2nnc(SC(F)F)n2-c2ccccc2)c1)N1CCCCC1,,16.4 µM (active)
NC(=O)c1ncc(C(F)(F)F)cc1Oc1ccc(F)cc1,7.01,
Cc1ccc(NC(=O)CSc2nc3c([nH]c4ccccc43)c(=O)n2-c2ccccc2)c(C)c1,,16.4 µM (active)
CC1=C(/C=C/C(C)=C/C=C/C(C)=C/C=C/C=C(C)/C=C/C=C(C)/C=C/C2=C(C)CCCC2(C)C)C(C)(C)CCC1,-10.8,
O=C1C(=O)N(c2ccccc2)C(c2ccccc2)C1c1ccccc1 (configuration not stated),10.2,
Cc1ccnc(N)c1,-12.1,
Cc1ccc(N(C(=O)Cc2cccs2)C2C=CS(=O)(=O)C2)cc1Cl (configuration not stated),-5.03,
CSc1nnc(CNC(=O)c2ccccc2)n1-c1ccc(F)cc1,0.927,
NC(=O)C1CCN(C(=O)c2ccc3c(=O)n(Cc4cccc(Br)c4)c(=S)[nH]c3c2)CC1,-19.8,
COc1ccc(NC(=O)Nc2cccc(-c3noc(C)n3)c2)cc1,-28.2,
COc1cc(C=NC2CCCCC2)ccc1O,-20.7,
Cc1ccc(S(=O)(=O)N2CCCC2C(=O)OCc2nc3sc(C)c(C)c3c(=O)[nH]2)cc1 (configuration not stated),-7.99,
CN1C(=O)/C(=C/c2ccco2)SC1=Nc1cccc(C(=O)O)c1,-0.247,
CC(C)(C)S(=O)(=O)c1ccccc1-c1noc(-c2ccccc2)c1C(N)=O,4.59,
COC(=O)c1sc(NC(=O)c2ccc(OC)cc2OC)nc1C,-21.8,
CC(C)C[C@H](NC(=O)C1CCC(CNC(=O)[C@@H]2CCCN2C(=O)OC(C)(C)C)CC1)C(=O)O (some centres not stated),-8.04,
O=C(COC(=O)COc1ccccc1F)Nc1cccc(S(=O)(=O)N2CCCCC2)c1,-1.15,
